Only some compounds are listed: those with a hit (about 3.2% of all), similar ones and a draw of the others.
CDK5 inh: CDK5/p35 (human) kinase inhibition; Recombinant CDK5/p35, ADP-Glo luminescence, 60 min; inhibition, % at 10 µM; 330,000 tested, 0.01% active; Q00535+Q15078;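 active means highest replicate inhibition of at least 50% and at least 75% of replicates reaching 50%; inconclusive means only one of the two criteria met; inactive means both criteria failed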;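 further: plate controls were DMSO neutral control for no effect and GW8510 at 10 µM for full effect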
DYRK1A inh: blocks rat Dyrk1A kinase activity; ADP-Glo luminescence, NFATc1 peptide; inhibition, % at 12.5 µM; 310,000 tested, 0.43% active; in the data active means inhibition above about 50%;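 further: plate controls were vehicle with enzyme for no effect and no enzyme for full effect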
dFosB act: activators of mouse delta FosB homodimer; P13346; purified delta FosB, TAMRA-CDK5 oligo fluorescence polarization; percent of positive-control signal above neutral wells; activation, % at 25 µM; 340,000 tested, 0.99% active; AID 493131;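 active means mean activation above about 17%, with every replicate also reaching it, limit read from the data, passing the limit was not always enough; inconclusive means only one of the two conditions met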
Target sequence (P13346 whole entry, looked up): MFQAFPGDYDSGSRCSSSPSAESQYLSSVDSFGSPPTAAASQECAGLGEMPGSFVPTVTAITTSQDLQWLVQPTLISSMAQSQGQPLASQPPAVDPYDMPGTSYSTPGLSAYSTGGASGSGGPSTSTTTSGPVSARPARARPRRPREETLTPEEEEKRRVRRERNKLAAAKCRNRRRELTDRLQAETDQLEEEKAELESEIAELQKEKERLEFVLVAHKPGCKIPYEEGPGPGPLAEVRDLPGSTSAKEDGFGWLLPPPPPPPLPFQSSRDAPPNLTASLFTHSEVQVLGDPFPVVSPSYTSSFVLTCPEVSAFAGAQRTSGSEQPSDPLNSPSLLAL
SMARCA2 activ: increases SMARCA2 function in MMTV reporter cells; activation, % at 9.1 µM; AID 652017; 370,000 tested, 1% active; MG213 cells, MMTV-luciferase reporter, dexamethasone, overnight; in the data active means activation above about 7.8%;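 further: 0% = vehicle wells and 100% = reference activator wells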
esBAF inh: blocks esBAF chromatin remodeling in mouse ES cells; Bmi1-luciferase knock-in reporter, 24 h; 100% = twice the neutral-well signal; 350,000 tested, 2% active; reporter increase, % at 12.5 µM; in the data active means activation above about 40%; inconclusive means no clear call, values can overlap the other calls;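 further: 0% = median of the plate's neutral control wells and 100% = double that signal; a rise in the Bmi1 reporter signal indicates esBAF inhibition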
Rtt109 HAT inh: blocks Candida albicans Rtt109/Vps75 acetyltransferase activity | AID 540336 | 330,000 tested, 0.16% active | inhibition, % at 34.9 µM | purified Rtt109/Vps75, ThioGlo CoA-SH fluorescence, 4 h;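 active means inhibition of at least 50% in every replicate; inconclusive means best replicate reaches 50% inhibition but some replicates fall short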
The depositor's hits bear a star; ? = inconclusive; / = not tested or not shown.

SMILES	CDK5 inh	DYRK1A inh	dFosB act	SMARCA2 activ	esBAF inh	Rtt109 HAT inh
O=C(CCN1CCCCC1)NCC[C@H]1CC[C@H](NC(=O)C2CCCC2)[C@@H](CO)O1	/	/	/	/	-6	/
Cn1cccc1/C=C1\CCc2ccccc2C1=O	17	10	-4	-1	-46	4
CCOc1nc(NCc2ccco2)nc(Nc2ccccc2F)n1	0	-5	2	7	67*	4
CN(C)CC(=O)N1CCCCN2[C@H](C1)[C@@H](c1ccc(-c3cccc(C(=O)N(C)C)c3)cc1)[C@@H]2CO	/	/	/	/	-3	/
C/C=C/c1ccc([C@H]2[C@@H](CO)N[C@@H]2CNC(=O)CC2CC2)cc1	/	/	/	/	3	/
O=C(Nc1ccc(Cl)cc1Cl)c1ccc2c(=O)n3c(nc2c1)CCC3	0	13	-10	5	43*	2
CCC1CCCCN1CCCNC(=O)c1ccc2nc(N3CCC(C)CC3)sc2c1 (stereo unspecified)	-2	1	2	8	58*	16
CC(=O)c1ccc(OC(C)c2nc3ccccc3s2)cc1 (stereo unspecified)	0	-4	-11	0	53*	6
Cc1cc(C)c(OCC(=O)Nc2cccc(O)c2)cc1C	0	3	-4	2	55*	-8
C[C@H](CO)N1C[C@H](C)[C@H](CN(C)S(C)(=O)=O)Oc2ccc(NC(=O)Cc3cn(C)c4ccccc34)cc2CC1=O	/	/	/	/	2	/
CC(C)CN1C(=O)c2ccc(NC(=O)c3ccccc3F)cc2C1=O	2	4	0	0	47*	2
Cc1ccc(C2/C(=C(/O)c3cnn(-c4ccccc4)c3C)C(=O)C(=O)N2CCN2CCOCC2)o1 (stereo unspecified)	-1	-8	-5	4	50*	-1
CC1CCN(C(=O)COC(=O)c2ccc3c(c2)OCCO3)CC1	0	0	13	1	29	-3
CCCNC(=O)[C@@H]1[C@@H](CO)[C@@H]2Cn3c(ccc(-c4cccc(F)c4)c3=O)[C@@H]2N1C(C)=O	/	/	/	/	2	/
Cc1ccc(S(=O)(=O)N2CCN(C(=O)c3ccc4ccccc4n3)CC2)c(C)c1	1	1	-6	2	58*	10
C[C@@H]1CN([C@@H](C)CO)C(=O)Cc2cc(NC(=O)Nc3ccccc3)ccc2O[C@@H]1CN(C)Cc1ccc(Cl)c(Cl)c1	/	/	/	/	0	/
C[C@@H]1CN([C@H](C)CO)C(=O)c2cccc(N(C)C)c2O[C@H]1CN(C)Cc1ccc(Cl)c(Cl)c1	/	/	/	/	5	/
Cn1c(CN2CCCC2)nc2cc(NC(=O)c3ccc(Cl)cc3)ccc21	1	3	1	2	53*	-1
O=[N+]([O-])c1ccc(/C=N/Nc2nc(-c3ccccc3)c3cc(Br)ccc3n2)o1	-1	8	23*	-1	/	-5
COc1cc(C=O)ccc1OCc1ccncc1	-1	3	0	-2	-2	/
CNC[C@@H]1Oc2ccc(NC(=O)CCC(F)(F)F)cc2CC(=O)N([C@@H](C)CO)C[C@H]1C	/	/	/	/	1	/
COc1ccc(N=Nc2nc3ccc(Br)cc3n2C)cc1	1	-7	-10	4	52*	4
C[C@@H]1CN([C@H](C)CO)S(=O)(=O)c2ccc(C3=CCCCC3)cc2O[C@H]1CN(C)C(=O)CN(C)C	/	/	/	/	-5	/
CCOC(=O)/C=C/C(=O)OCC(=O)Nc1ccc(C)cc1	0	-2	-7	1	/	34
O=C(CSc1ncn[nH]1)c1ccc2c(c1)OCCO2	-2	6	3	-2	7	-2
SMILES	CDK5 inh	DYRK1A inh	dFosB act	SMARCA2 activ	esBAF inh	Rtt109 HAT inh
O=C(N/N=C/c1ccc(O)cc1)c1cc(-c2ccccc2)nc2ccccc12	0	-1	29*	1	26	-10
COCCCNC1=C(C#N)C(=O)NC(c2cccc([N+](=O)[O-])c2)S1 (stereo unspecified)	/	/	/	-4	/	/
C[C@@H]1CN([C@@H](C)CO)C(=O)c2cc(NC(=O)C3CCCCC3)ccc2O[C@H]1CN(C)S(=O)(=O)c1ccccc1	/	/	/	/	-1	/
Cc1ccc(NC(=O)Cn2cc(C=O)c3ccccc32)cc1C	1	-6	20*	-3	1	7
CCOC(=O)c1cnn(-c2ccc(C)cc2)c1N	0	/	0	0	56*	-2
CN(C)C(=O)c1ccc(-c2ccc3n(c2=O)C[C@@H]2[C@@H](CO)[C@H](C(=O)NCCc4ccccc4)N[C@H]32)cc1	/	/	/	/	1	/
CCCC(=O)N1CCCC1(C)C(=O)Nc1ccc(-n2cccc2)cc1 (stereo unspecified)	/	/	/	-2	-3	/
C[C@@H]1CN([C@H](C)CO)C(=O)Cc2cc(NS(C)(=O)=O)ccc2O[C@H]1CN(C)CC1CCCCC1	/	/	/	/	-2	/
CCOc1ccc(C(=O)Nc2ncccc2Cl)cc1	-1	-25	3	2	66*	2
C#CCOCCOCCOCCNc1nc(N2CCN(C(=O)[C@H](CCCCN)n3cc([C@@H](N)C(C)CC)nn3)CC2)nc(N2CCN(C(=O)[C@H](Cc3cc4ccccc4[nH]3)n3cc([C@@H](N)C(C)CC)nn3)CC2)n1 (stereo partly specified)	7	/	63*	/	15	2
Cc1ccc(-c2cc(C(=O)NC3=NCCS3)c3ccccc3n2)cc1C	-1	-1	13	0	/	-3
C[C@H](NC(=O)[C@H]1N[C@H]2c3ccc(-c4cncnc4)c(=O)n3C[C@H]2[C@@H]1CO)c1ccccc1	/	/	/	/	2	/
C[C@@H]1CN([C@H](C)CO)C(=O)CCCn2cc(nn2)CO[C@H]1CN(C)C(=O)Nc1ccc(N2CCN(C)CC2)cc1	/	/	/	/	-9	/
C#CCOCCOCCOCCNc1nc(N2CCN(C(=O)[C@H]([C@@H](C)CC)n3cc([C@@H](N)Cc4ccc(O)cc4)nn3)CC2)nc(N2CCN(C(=O)[C@H](Cc3cc4ccccc4[nH]3)n3cc([C@@H](N)CC(C)C)nn3)CC2)n1	2	10	23*	/	2	5
O=C(Nc1cccc(Cl)c1)Nc1ccc2c(c1)OCO2	0	-1	-7	5	58*	4
Cc1ccc(NC(=O)c2ccccc2F)c(NC(=O)c2ccccc2F)c1	-3	-1	-6	7	58*	-23
